Source: PubChem BioAssay
The list is not random: actives were taken first. Their share in the collection is about 12%.
Sm TGR block – blocks Schistosoma mansoni thioredoxin glutathione reductase. purified TGR, DTNB reduction, TNB absorbance 405 nm. AID 485364. 360,000 compounds, 3% hits. Potency, µM (top dose mostly 114 µM), hits mostly inhibitors; also: nearly all actives have a fitted effect of over 60% in size
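First, TGR (20 nM dispensed) and NADPH were mixed with compound. Second, a 15 min room-temperature incubation followed. Third, further NADPH and then DTNB were added to start the reaction. Finally, TNB absorbance was monitored kinetically.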
Pf growth 48h – P. falciparum growth inhibition at 48 hours (one generation); AID 504832; P. falciparum luciferase growth in erythrocytes, 48 h; 310,000 compounds, 5.9% hits; Potency, µM (titrated, usually from 28.7 µM), actives largely listed as inhibitors
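Cell-based growth assay: transgenic P. falciparum expressing firefly luciferase, cultured in red cells within RPMI 1640 containing 0.5% w/v Albumax, 24 mM bicarbonate and gentamycin. A drop in luciferase activity indicates inhibition.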
SARS PLpro yeast – blocks SARS-CoV papain-like protease in a yeast assay. S. cerevisiae expressing SARS-CoV PLpro, growth rescue. Potency, µM (top dose mostly 32.9 µM), hits mostly activators. 330,000 compounds, 0.19% hits. AID 485353; calls by dose curve; also: nearly all actives have a fitted effect of over 55% in size
Pf growth 96h – P. falciparum growth inhibition at 96 hours. P. falciparum luciferase reporter growth, 96 h. Potency, µM (highest dose often 28.7 µM), hits mostly inhibitors. 320,000 compounds, 6.9% hits. AID 504834
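Luminescence readout: decreased luciferase signal marks inhibited growth of reporter-expressing P. falciparum in infected red cells (2% hematocrit, 0.05% parasitemia final), exposed to compound two generations (96 h, 37 C, 5% CO2).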
Hits are given with their value; i = inactive; ? = inconclusive; nt = no result shown; [ ] = remark or other dose. Unless noted, calls follow the shape of the dose curve; as a rule, active = well fitted curve in the direction sought with a large enough effect; inconclusive = small, poorly fitted or top-dose-only effect, or another doubt; inactive = no such curve, though single readings can be large; an effect the other way counts as inactive or inconclusive.

SMILES | Sm TGR block | Pf growth 48h | SARS PLpro yeast | Pf growth 96h
COc1ccc(C)cc1NC(=O)Cn1c(=O)ccc2cc(S(=O)(=O)N3CCC(C)CC3)ccc21 | i | nt | nt | nt
CCc1nc(SCc2cc(=O)c3cc(C)ccc3[nH]2)n[nH]1 | i | nt | nt | nt
CCOC(=O)c1cc(-c2ccc(F)cc2)n(CCC(=O)NCCc2ccc(C)cc2)c1C | i | nt | nt | nt
Cc1ccc(C(=S)NCS(=O)(=O)c2ccc(C)cc2)cc1 | 2.8µM | i | i | i
CC1CCN(S(=O)(=O)c2ccc3c(c2)CCN3)CC1 | i | nt | nt | nt
CSc1nnc(C)c(=O)n1COC(=O)/C=C/c1ccccc1 | ? | i | i | ?
CCc1c(C)[nH]c2ccc(OC)cc2c1=S | i | ? | i | ?
Cc1nc(OCC(=O)c2ccc(Cl)cc2)c(C#N)c2c1COC(C)(C)C2 | i | nt | i | 11.7µM
COc1ccc2c(c1)-c1nc(/N=C/c3ccc(O)cc3)sc1CC2 | i | i | i | 4.1µM
CC(=O)c1cccc(-n2c(CCC(=O)O)ccc2-c2ccc(C)cc2)c1 | 32µM | i | i | ?
CC1CCCC(C)N1C(=O)CSc1ncccn1 (stereo not drawn) | i | i | i | i
CC1CCCC(NC(=O)Cn2cc(C(F)(F)F)cc(Cl)c2=O)C1C (stereo not drawn) | i | ? | i | ?
COc1ccccc1N1CCN(CC(=O)c2c(C)[nH]c3cc(C)ccc23)CC1 | i | 13.1µM | i | i
Cc1nn2c(N3CCCC3)c3c(nc2c1-c1ccccc1)CCC3 | 11.2µM | ? | i | ?
O=C(NCCc1ccccc1)c1ccc(Cn2c(SCc3cccc(F)c3)nc3cccnc32)cc1 | i | 9.3µM | i | 3.3µM
Cc1noc(C)c1CC(=O)NC1CC(C)(C)Cc2c1cnn2-c1ccccc1 (stereo not drawn) | i | i | i | i
CCOC(=O)c1c(C)[nH]c(-c2csc(N)n2)c1C | i | 2.9µM | i | ?
O=C(NCC1CCCO1)C(=O)N/N=C/c1ccccc1C(=O)O (stereo not drawn) | i | i | i | 10µM
CCOc1ccc(S(=O)(=O)N/N=C(\C)Cc2ccc(OC)cc2)cc1 | 32µM | i | i | i
CN1C2CCC1/C(=C/c1ccccn1)C(=O)/C2=C\c1ccccn1 | i | 0.66µM | i | 0.47µM
COc1cccc(OCc2cc(C(=O)N(C)Cc3nc(C)cs3)no2)c1 | i | i | i | 6.6µM
CCC(=O)N1CCN(c2ccc(NC(=S)NC(=O)c3cc4ccccc4o3)cc2)CC1 | i | i | i | i
O=C(Nc1ccc(F)cc1)c1ccc(Cn2nc(N3CCN(c4ccccc4)CC3)ccc2=O)o1 | i | nt | nt | nt
COc1ccc(-c2[nH]c(-c3ccccc3)nc2SCC(=O)NC2CCCC2)cc1 | i | i | i | 11.7µM
CCCCc1nn2c(=O)cc(COC(=O)c3ccco3)nc2s1 | i | nt | nt | nt
SMILES | Sm TGR block | Pf growth 48h | SARS PLpro yeast | Pf growth 96h
COc1ccccc1NC(=O)CSc1nc2c(oc3ccccc32)c(=O)n1-c1ccccc1F | i | nt | nt | nt
CCOC(=O)C1CCN(C(=O)Cn2cnc3sc(C)c(S(=O)(=O)N4CCOCC4)c3c2=O)CC1 | i | 1.5µM | i | ?
COc1ccc(N(C(=O)c2cccc(OC)c2OC)C2C=CS(=O)(=O)C2)cc1 (stereo not drawn) | i | i | i | 2.3µM
Nc1ccc(N(CCO)CCO)cc1 | 7.1µM | ? | i | i
O=S(=O)(Nc1cccc(-c2ccc(N3CCCCC3)nn2)c1)c1cccs1 | i | nt | nt | nt
CCCn1ncc2c(Nc3ccc(C)c(C)c3)ncnc21 | i | i | i | i
O=C(NCCc1ccccc1)c1cccc2c1C(=O)N(C1CCCCC1)C2 | i | ? | i | ?
COc1ccc(-c2nc(-c3ccc(O)cc3O)cs2)cc1OC | i | i | i | ?
O=S(=O)(c1ccc(Br)cc1)N1CCCC1c1nc2ccccc2s1 (stereo not drawn) | i | 10.4µM | i | ?
COCCn1c(C)cc(O)c(C(c2ccccc2Cl)N2CCN(c3ccccc3)CC2)c1=O (stereo not drawn) | 3.16µM | nt | nt | nt
COc1ccc(C2=Nn3c(nnc3-c3ccccn3)SC2)cc1OC | i | nt | i | ?
COc1cc(/C=C2/C(=N)N3OC(C)=CC3=NC2=O)ccc1OC(=O)c1ccco1 | i | i | i | 13µM
COc1ccc(C(=O)Nc2nc(-c3cccs3)cs2)cc1 | i | i | nt | nt
CN1CCN(c2ncnc3c2[nH]c2ccc(F)cc23)CC1 | i | 2.9µM | i | ?
CCOCCCNC1=C(Cl)C(=O)c2ccccc2C1=O | 1.78µM | 3.7µM | i | ?
COc1ccc(C(C(=O)NC2CCCC2)N(C(=O)c2ccoc2C)c2ccc(C)c(C)c2)cc1 (stereo not drawn) | i | ? | i | 1µM
COc1ccc([C@]23Cc4cc(OC)c(OC)cc4C(O2)c2c(c4ccccc4oc2=O)O3)cc1 | 4µM | i[5.75 µM] | i[6.58 µM] | ?
C#CCN1c2ccccc2Sc2cccnc21 | i | 0.33µM | i | 0.12µM
CCCCCc1nc(-c2nonc2N)no1 | i | i | i | i
COc1cccc(-c2csc(N3CCN(C(=O)NC45CC6CC(CC(C6)C4)C5)CC3)n2)c1 | i | 12µM | i | i
O=c1c2sc3ccccc3c2n(Cc2cccc(F)c2)c(=O)n1CCc1ccccc1 | i | nt | nt | nt
CN(C)S(=O)(=O)c1ccc(C(=O)N2CCCC2c2nc3ccccc3s2)cc1 (stereo not drawn) | i | ? | i | ?
O=C(NCc1cccc(Br)c1)C1CCCCN1S(=O)(=O)c1ccc(F)cc1 (stereo not drawn) | i | nt | nt | nt
Clc1ccc(C2=CC(c3ccco3)n3ncnc3N2)cc1 (stereo not drawn) | 50.1µM | i | i | i
O=C(Nc1ccnn1C1CCN(Cc2cc(Cl)ccc2O)CC1)c1cccnc1 | i | ? | i | i
SMILES | Sm TGR block | Pf growth 48h | SARS PLpro yeast | Pf growth 96h
CC1(C)Cc2c(C#N)c(SCCO)nc(N3CCOCC3)c2CO1 | i | ? | i | ?
CC(OC(=O)c1ccc2c(c1)OCO2)C(=O)NC1CCCCC1C (stereo not drawn) | i | i | i | i
COc1cc(OC)cc(-c2cc(N)n(S(=O)(=O)Cc3ccccc3)n2)c1 | i | nt | i | 8.28µM
Cc1ccc(S(=O)(=O)c2cc3c(=O)n4ccccc4nc3n(CCc3ccccc3)c2=N)cc1 | i | 2.1µM | i | i
CCOC(=O)[C@H]1[C@H]2COc3ccc(Cl)cc3[C@@H]2N2C(=O)CN(Cc3ccccc3)C(=O)[C@@]12C | i | ? | 8.9µM | 5.9µM
COC(=O)c1[nH]c2ccc(C)cc2c1NC(=O)C(C)N1CCN(C2CCCCC2)CC1 (stereo not drawn) | i | ? | i | 10µM
O=C(O)CCc1ccc(-c2ccccc2)n1-c1ccc(C(=O)O)cc1 | 18µM | i | i | i
COc1cccc(CNc2ncnc3onc(-c4ccc(F)cc4)c23)c1 | i | nt | nt | nt
COCCCNC(=O)C1CCN(Cc2cc3ccccc3n2Cc2cccc(C)c2)CC1 | i | nt | nt | nt
CC(C)OC(=O)CSc1nnc(-c2cnccn2)n1Cc1ccco1 | i | i | nt | nt
CN1[C@@H]2CC(OC(=O)[C@@H](CO)c3ccccc3)C[C@@H]1[C@H]1O[C@H]12 (stereo partly drawn) | nt | i | nt | ?
